Measurements: PubChem BioAssay AID652042 (Broad Institute, 2013)
Among all 1,100 compounds or so, about 350 (32%) were called active. The rule behind the calls is not given here. Not all results are given here. Entries with a potency or affinity are not part of this list.

Test: viability loss in CEM21 cells – cell-based, CellTiter-Glo luminescence, cherry-picked, cytotoxicity control for viral fusion inhibitor project, dose response (AID 652042)
Settings: CellTiter-Glo ATP luminescence, 24 h; series mostly up to 35 µM

Row | Compound | activity change, negative = cytotoxicity
1 | C[C@H](CO)N1C[C@H](C)[C@H](CN(C)S(=O)(=O)c2ccc(Cl)cc2)Oc2ccc(NC(=O)Nc3ccc4c(c3)OCO4)cc2C1=O | inactive
2 | C[C@H](CO)N1C[C@H](C)[C@H](CN(C)CC2CC2)Oc2ccc(NC(=O)Nc3ccc4c(c3)OCO4)cc2CC1=O | inactive
3 | C[C@H]1CN([C@@H](C)CO)C(=O)c2cc(NC(=O)Nc3ccc4c(c3)OCO4)ccc2O[C@H]1CN(C)S(=O)(=O)c1ccc(F)cc1 | inactive
4 | COc1ccc(CN(C)C[C@@H]2Oc3ccc(NC(=O)Nc4ccc(OC)cc4)cc3C(=O)N([C@H](C)CO)C[C@@H]2C)cc1 | inactive
5 | C[C@H](CO)N1C[C@H](C)[C@H](CN(C)S(=O)(=O)c2ccccc2)Oc2ccc(NC(=O)Nc3ccccc3)cc2CC1=O | inactive
6 | COc1ccc(NC(=O)Nc2ccc3c(c2)CC(=O)N([C@@H](C)CO)C[C@H](C)[C@H](CN(C)S(=O)(=O)c2cccs2)O3)cc1 | inactive
7 | COc1ccc(S(=O)(=O)Nc2ccc3c(c2)CC(=O)N([C@H](C)CO)C[C@H](C)[C@H](CN(C)S(=O)(=O)c2ccc(F)cc2)O3)cc1 | inactive
8 | CC(C)NC(=O)Nc1ccc2c(c1)CC(=O)N([C@H](C)CO)C[C@H](C)[C@H](CN(C)S(=O)(=O)c1cccs1)O2 | inactive
9 | COc1ccc(Cl)cc1CC1(C)C(=O)Nc2ccc(S(=O)(=O)NC3CCCCC3)cc21 (stereo not drawn) | inactive
10 | O=C(c1ccccc1)N1CCC(c2nc(-c3ccc(S(=O)(=O)NCC4CCCO4)cc3)no2)CC1 (stereo not drawn) | inactive
11 | CC1CCN(C(=O)c2ncn3c2C(=O)N[C@H](C)C3)CC1 | inactive
12 | Cc1nc2ncnn2c(N2CCCC(C(=O)Nc3ccc4c(c3)CCC4)C2)c1C (stereo not drawn) | inactive
13 | O=C(Nc1ccc2c(c1)CCC2)C1CCN(c2c3c(nc4ncnn24)CCC3)CC1 | inactive
14 | Oc1ccc(CNc2ccccc2F)c2cccnc12 | inactive
15 | N#C/C(=N\Nc1ccc(Cl)cc1)C(=O)c1ccccc1 | inactive
16 | NC(=S)c1ccc(OCCCc2ccccc2)cc1 | inactive
17 | O=C1c2cccc(OCc3ccc(F)cc3)c2CCN1Cc1ccccc1 | inactive
18 | C[C@@]12C(=O)N(CCc3c[nH]c4ccccc34)CC(=O)N1[C@H]1c3ccccc3OC[C@@H]1[C@@H]2c1ccccc1 | inactive
19 | C[C@@]12C(=O)N(CC3CCCO3)CC(=O)N1[C@H]1c3cc(Cl)ccc3OC[C@@H]1[C@@H]2c1ccccc1 (stereo partly drawn) | inactive
20 | COC(=O)CCn1nnc(-c2ccc(C(C)C)cc2)n1 | inactive
21 | COCC(=O)Nc1ccc2c(c1)C(=O)N(C)[C@H]1CC[C@H](CC(=O)NC3CCCC3)O[C@H]1CO2 | inactive
22 | CC1=CC(C)(C)N(C(=O)c2ccccc2)c2ccc(C)cc21 | inactive

Row | Compound | activity change, negative = cytotoxicity
23 | COCC(=O)Nc1ccc2c(c1)C(=O)N(C)C[C@@H](OC)[C@@H](C)CN(C)[C@H](C)CO2 | inactive
24 | CCOC1=C2[C@@H](CN(S(=O)(=O)c3ccccc3C)[C@H]2c2ccc(Cl)cc2)[C@H]2C(=O)NC(=O)[C@H]2C1 | inactive
25 | Cc1sc2ncnc(N3CCC(C(=O)Nc4cc(S(C)(=O)=O)ccc4Cl)CC3)c2c1C | inactive
26 | COC(=O)C1=C(C)N(CC2CC2)C(=O)N[C@H]1c1ccc(Br)cc1 | inactive
27 | O=C(NCc1ccco1)c1ccc(Cn2c(=O)c3sccc3n(Cc3cccc(F)c3)c2=O)cc1 | inactive
28 | CC[C@@]1(C(=O)OC)N[C@H](CN(C)C(=O)COc2ccccc2)[C@@H]2C(=O)N(Cc3ccccc3)C(=O)[C@@H]21 | inactive
29 | C[C@H]1CN([C@@H](C)CO)C(=O)Cc2cc(N(C)C)ccc2O[C@H]1CN(C)Cc1ccc(Cl)c(Cl)c1 | inactive
30 | C[C@@H]1CN([C@@H](C)CO)C(=O)c2cc(C3=CCCC3)cnc2O[C@@H]1CN(C)Cc1ccc(C(=O)O)cc1 | inactive
31 | O=C(NCc1ccccc1)c1ccc(C(=O)NCc2ccccc2)cc1 | inactive
32 | C=C(C)c1cccc(C(C)(C)NC(=O)Nc2ccc(Cl)cn2)c1 | inactive
33 | Cc1ncccc1C(=O)N1CCCC(C(=O)c2ccc3c4c(cccc24)CC3)C1 (stereo not drawn) | inactive
34 | CCOc1ccc(N(C)S(=O)(=O)c2cc(-c3cc(C)no3)ccc2C(C)C)cc1 | inactive
35 | Cc1ccc(NC(=O)c2ccc(CN3CCc4ccccc4C3)cc2)cc1 | inactive
36 | COc1ccc(NC(=O)c2ccc(Cl)c(S(=O)(=O)N3CCc4ccccc4C3)c2)cn1 | inactive
37 | Cc1ccc2c(c1)c1c3n2CCN(CCC#N)C3CCC1 (stereo not drawn) | inactive
38 | CC(CCc1ccco1)NC(=O)CCc1nnc2ccc(NCc3ccccc3Cl)nn12 (stereo not drawn) | inactive
39 | Cc1ccc(S(=O)(=O)N2CCC(=O)N(CCOC(=O)Nc3cccc(Cl)c3)CC2)cc1 | inactive
40 | COc1ccc(C)cc1NC(=O)CCNS(=O)(=O)c1ccc2c(c1)CC(C)N2C(C)=O (stereo not drawn) | inactive
41 | COc1ccccc1Oc1ccc(S(=O)(=O)NCc2ccccn2)cc1 | inactive
42 | O=C(C[C@H]1C[C@@H]2c3cc(NC(=O)C4CCOCC4)ccc3O[C@@H]2[C@@H](CO)O1)NCc1ccccc1F | inactive
43 | CC(C)CCN(N=O)[C@@H](Cc1ccccc1)CN(N=O)[C@@H](Cc1ccccc1)CN(C)N=O | inactive
44 | COc1ccc(-c2cc(=O)oc3c(C)c(O)ccc23)cc1 | inactive

Row | Compound | activity change, negative = cytotoxicity
45 | C=C1CCN([C@@H](Cc2ccccc2)C(=O)NCCC(C)C)S(=O)(=O)c2ccccc21 | inactive
46 | O=C(NCCc1ccccc1)c1ccc2c(c1)OCCO2 | inactive
47 | CSCCC(NS(=O)(=O)c1ccc2c(c1)oc(=O)n2C)C(=O)NC1CCCc2ccccc21 (stereo not drawn) | inactive
48 | CC(=O)c1ccc([C@H]2C[C@@]34CN(C(=O)OC(C)(C)C)S(=O)(=O)[C@H]3C[C@H]2O4)cc1 | inactive
49 | CN(C)CC(=O)Nc1ccc2c(c1)[C@H]1C[C@@H](CC(=O)NCCc3ccccc3)O[C@H](CO)[C@H]1O2 | inactive
50 | O=C(Nc1cccc(C(=O)O)c1)Nc1ccc2c(c1)OCO2 | inactive
51 | COc1ccc(NC(=O)C2CCCN2S(=O)(=O)c2ccc3c(c2)CCC(=O)N3)cc1Cl (stereo not drawn) | inactive
52 | O=C(COc1ccc(-n2cnnn2)cc1)Nc1ccc(F)c(F)c1 | inactive
53 | Cn1cccc1C(=O)OCC(=O)NCCc1ccc(S(N)(=O)=O)cc1 | inactive
54 | Cc1cc2c3c(c1)C1(SCC(=O)N1c1ccc(F)cc1)C(=O)N3C(C)(C)CC2C (stereo not drawn) | inactive
55 | CCN(CC)S(=O)(=O)c1cc(NC(=O)C(=O)c2c(-c3ccccc3)cc3ccccn23)ccc1C | inactive
56 | CC(C)N(Cc1nc(-c2ccccc2)no1)C(=O)CN(C)S(=O)(=O)c1ccc(Br)cc1 | inactive
57 | O=C(C[C@H]1CC[C@@H](NC(=O)Nc2ccccc2F)[C@@H](CO)O1)NCc1ccc(Cl)cc1 | inactive
58 | COc1cccc(S(=O)(=O)N[C@H]2CC[C@H](CC(=O)NCc3ccncc3)O[C@@H]2CO)c1 | inactive
59 | COc1cccc(CNC(=O)C[C@@H]2C=C[C@H](NC(=O)C3CCC3)[C@H](CO)O2)c1 | inactive
60 | O=C(NCC[C@@H]1CC[C@@H](NS(=O)(=O)c2ccccc2F)[C@@H](CO)O1)c1ccc(F)cc1 | inactive
61 | O=C(C[C@@H]1CC[C@@H](NC(=O)c2ccncc2)[C@H](CO)O1)NCCc1ccncc1 | inactive
62 | O=C(C[C@H]1C=C[C@@H](NC(=O)Nc2ccccc2F)[C@@H](CO)O1)NCc1ccc(Cl)cc1 | inactive
63 | COC(=O)[C@@]1(C)[C@H]2C(=O)N(Cc3ccccc3)C(=O)[C@H]2[C@H]2CN=C(SCc3ccc(C#N)cc3)N21 | inactive
64 | CN(C[C@H](Cc1ccccc1)N(C[C@H](c1ccccc1)N(CCc1ccccc1)N=O)N=O)N=O | inactive
65 | Cc1ccc(C(c2nnnn2CS(=O)(=O)c2ccc(C)cc2)N2CCCC2)cc1 (stereo not drawn) | inactive
66 | N#Cc1ccc(C(c2nnnn2CCc2ccccc2)N2CCCCCC2)cc1 (stereo not drawn) | inactive

Row | Compound | activity change, negative = cytotoxicity
67 | COc1ccc(NC(=O)Nc2ccc3c(c2)C(=O)N([C@@H](C)CO)C[C@H](C)[C@H](CN(C)Cc2ccncc2)OCCCC[C@H](C)O3)cc1 | inactive
68 | Cc1ccc(-c2nnn(CC(=O)N(CC3CCCO3)C(C(=O)NC3CCCCC3)c3ccc(F)cc3)n2)o1 (stereo not drawn) | inactive
69 | Cc1ccc(C(C(=O)NC2CCCCC2)N(C(=O)c2csnn2)C2CCCC2)o1 (stereo not drawn) | inactive
70 | COc1ccc(NC(=O)CN2CCC(C(N)=O)(N3CCCCC3)CC2)cc1 | inactive
71 | CC1CCN(C(=O)c2ncn3c2C(=O)N[C@@H](C)C3)CC1 | inactive
72 | COc1ccc(-c2cc(C3CCN(c4cc(Cl)nc(N)n4)CC3)[nH]n2)cc1 | inactive
73 | CCOc1ccc(OCc2cccc(C(=O)N/N=C/c3cccnc3)c2)cc1 | inactive
74 | CC(c1nc2ccccc2c(=O)[nH]1)N(C)CCOc1ccc(Cl)cc1 (stereo not drawn) | inactive
75 | Cc1ccc(S(=O)(=O)N(C)C)cc1NC(=O)COc1ccccc1C(=O)Nc1ccccc1 | inactive
76 | CC(C)CCN(C(=O)c1csnn1)C(C(=O)NC1CCCC1)c1ccc(F)cc1 (stereo not drawn) | inactive
77 | Cc1ccccc1CCN(C(=O)c1csnn1)C(C(=O)NC1CCCC1)c1ccncc1 (stereo not drawn) | inactive
78 | COc1cc(NC2c3ccccc3C(=O)N2Cc2ccccc2)cc(OC)c1OC (stereo not drawn) | inactive
79 | CCOC(=O)c1ccc(NC2c3ncccc3C(=O)N2Cc2ccc(F)cc2)cc1 (stereo not drawn) | inactive
80 | COc1ccc(-c2cc(=O)oc3c(C)c(O)c(CN(C)C)cc23)cc1 | inactive
81 | COc1ccc(S(=O)(=O)NNC(=O)C2Cc3c(ccc4ccccc34)O2)cc1 (stereo not drawn) | inactive
82 | CN(C)S(=O)(=O)c1ccc(N2CCCC2)c(C(=O)NCCc2ccc(F)cc2)c1 | inactive
83 | CC(C)n1c(NCCc2ccccc2)nc2c1c(=O)n(C)c(=O)n2C | inactive
84 | CC[C@]1(C(=O)OC)[C@H]2C(=O)N(Cc3ccccc3)C(=O)[C@H]2[C@H]2CN=C(SCc3ccc(C)cc3)N21 | inactive
85 | COc1ccc(CCN2C(=O)c3[nH]nc(-c4ccccc4O)c3C2c2cccc(O)c2)cc1OC (stereo not drawn) | inactive
86 | COc1ccc(OC)c(CN2C(=O)c3ccccc3C2c2nnnn2-c2c(C)cccc2C)c1 (stereo not drawn) | inactive
87 | COCc1[nH]nc2c1C(c1ccc(F)cc1)N(Cc1ccccc1)C2=O (stereo not drawn) | inactive
88 | COc1ccc(CCN2C(=O)c3[nH]nc(-c4ccccc4O)c3C2c2ccc(C)cc2)cc1OC (stereo not drawn) | inactive
